The results in this text go back to PubChem BioAssay AID488969 (Vanderbilt High Throughput Screening Facility, 2010).

In all, about 110,000 compounds were measured (“z-score”: median about -0.1, highest 2% from about 2 on). Many of the other results were omitted from the sample, so the highest values are more common in it than they were. Calls of active or inactive are those of the source.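 The calls were made as follows: active = z-score in the third read window above 3 or below -3; inactive = the rest.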

Chain of Metabotropic glutamate receptor 8 (Rattus norvegicus) (P70579 whole entry, looked up): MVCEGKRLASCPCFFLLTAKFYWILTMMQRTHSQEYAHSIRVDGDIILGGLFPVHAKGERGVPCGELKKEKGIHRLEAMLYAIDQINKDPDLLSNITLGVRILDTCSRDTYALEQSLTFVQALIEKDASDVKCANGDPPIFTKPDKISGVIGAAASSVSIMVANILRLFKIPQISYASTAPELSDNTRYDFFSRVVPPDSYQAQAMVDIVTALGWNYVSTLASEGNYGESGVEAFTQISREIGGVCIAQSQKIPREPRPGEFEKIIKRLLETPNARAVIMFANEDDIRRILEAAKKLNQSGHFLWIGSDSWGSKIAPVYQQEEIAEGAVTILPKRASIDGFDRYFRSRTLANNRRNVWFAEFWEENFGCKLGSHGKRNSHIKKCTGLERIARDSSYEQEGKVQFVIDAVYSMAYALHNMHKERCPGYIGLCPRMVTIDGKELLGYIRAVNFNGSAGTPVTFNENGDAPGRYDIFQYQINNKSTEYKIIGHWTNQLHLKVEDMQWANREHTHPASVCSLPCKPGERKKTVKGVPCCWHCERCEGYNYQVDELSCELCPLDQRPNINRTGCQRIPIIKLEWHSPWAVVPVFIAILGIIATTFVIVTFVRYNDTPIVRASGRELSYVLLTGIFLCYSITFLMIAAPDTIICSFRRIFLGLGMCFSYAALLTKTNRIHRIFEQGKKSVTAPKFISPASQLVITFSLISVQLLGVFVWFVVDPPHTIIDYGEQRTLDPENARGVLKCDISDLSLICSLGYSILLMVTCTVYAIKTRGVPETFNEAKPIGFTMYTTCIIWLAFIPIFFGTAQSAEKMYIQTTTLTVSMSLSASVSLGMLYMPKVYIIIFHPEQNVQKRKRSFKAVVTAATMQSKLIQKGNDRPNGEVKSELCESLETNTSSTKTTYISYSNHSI

The test has as its target Metabotropic glutamate receptor 8 (Rattus norvegicus) (UniProt P70579). Nature of the test: rat mGluR8 modulators via GIRK flux, primary screen, cell-based, thallium flux, HTS (AID 488969). Particulars: HEK293 rat mGluR8, GIRK (G protein-gated inwardly rectifying potassium channel) thallium flux, FluoZin2; at 10 µM; stronger effect = higher value; submaximal glutamate (EC20) added with thallium.
On to `CC(=O)c1cnn(-c2cc(Oc3ccc(F)cc3)ncn2)c1C`, for which the z-score was 0.354. In turn, `COCCN1C(=O)c2ccccc2C(C(=O)NCC2CCCO2)C1c1c[nH]c2ccccc12` (stereo not drawn) registered a z-score of -0.121. As for `CC(C)N1C(=S)SC(C)(C)C1NO` (stereo not drawn), the figure is -0.154. As for `CC1=C/C(=N\OS(=O)(=O)c2ccccc2)C(C)=CC1=O`, the figure is -0.189; as for `CC(C)(C)C1CCc2c(C(=O)NNC(=O)/C=C/C(=O)O)csc2C1` (stereo not drawn), -0.42; as for `CCN(CCCNC(=O)CCNC(=O)Cn1cnc2ccccc2c1=O)c1ccccc1`, 0.554. For `COCCN=c1scc(-c2cccs2)n1/N=C/c1ccc(O)c(O)c1O`, the z-score was 2.93. Take `CN1CCN(S(=O)(=O)c2cccc(S(=O)(=O)c3ccc(Cl)c(Cl)c3)c2)CC1`: the z-score is 1.26. In the case of `O=C(CN1CCN(Cc2ccccc2)CC1)N=Nc1c(O)[nH]c2ccccc12` it was -0.328. For `Cc1ccc(Nc2n[nH]c(C)c2[N+](=O)[O-])cc1`, the z-score stood at -0.101. In the case of `O=C(NC(=S)N1CCCCCC1)C1CC1` it was 0.000532; in that of `O=c1cc(CN2CCOCC2)nc(C2CC2)[nH]1`, 5.57 (active); in that of `CCc1ccc2[nH]c(=O)c(CN(CCN(C)C)C(=O)Nc3ccccc3)cc2c1`, -0.0486. The compound `O=C(c1ccccc1)N1CCc2ccccc21` showed a z-score of 0.518.

The compound `O=C(NCc1ccccn1)C(F)(F)C(F)(F)C(=O)NCc1ccccn1` came in with a z-score of -0.509. `O=S(=O)(N/N=C/c1cn(Cc2ccccc2)c2ccccc12)c1ccccc1` showed a z-score of -0.216. The compound `CC(=O)c1ccc(OCC(O)CN2C(C)(C)CC(O)CC2(C)C)cc1` (stereo not drawn) showed a z-score of -0.153. As for `COc1nc(-c2ccccc2)ccc1-c1noc(-c2ccccc2)n1`, the figure is 0.293.

`O=C(COc1ccccc1Cl)NCCCN1CCOCC1`: the z-score is 1.3. As for `O=c1c2ccccc2c(C=NCc2ccccn2)c(O)n1-c1ccccc1`, the figure is 9.73 (active); as for `N#Cc1c(N2CCN(C(=O)c3ccco3)CC2)nc(-c2ccccc2)c2c1CCCC2`, -0.665; as for `CC1CC(C)CN(C(=S)Nc2ccc(OC(F)F)cc2)C1` (stereo not drawn), -0.115.

`OC(COCc1ccccc1)CN1CCN(c2ccccc2)CC1` (stereo not drawn) showed a z-score of 0.802. As for `Cc1nnc2sc(SCc3ccccc3)nn2c1=O`, the figure is -0.0579.

In turn, `Cn1c(=O)c2c(ncn2CC(=O)N/N=C/c2ccc(Br)s2)n(C)c1=O` had a z-score of 2.47. As for `COc1cccc(C(=O)Nc2ccc(NC(C)=O)cn2)c1`, the figure is 0.157.

Consider `C/C(=N\NC(=S)Nc1cccc(C)c1)c1cccc(N)c1`, for which the z-score is 3.42 (active).

As to `Cc1cccc(C)c1NC1=NC(=S)N(c2ccccc2)C12CCOC(C)(C)C2` (stereo not drawn), the z-score was determined as 0.847. Turning to `COc1ccc(-c2nc(NC(=O)c3ccc(OCC(=O)N4CCOCC4)c(OC)c3)sc2C)cc1`, the z-score was -0.218.

`CCc1cc2c(cc3c(=O)n(CC(=O)NCCCN4CC(C)CC(C)C4)ncn32)s1` (stereo not drawn) gave a z-score of 2.41. In the case of `Nc1c(CO)nnn1-c1ccccc1`, the z-score was -0.379. In the case of `Cc1ccc(C(=O)CCC(=O)Nc2cccnc2)cc1C`, the z-score was -0.25. In turn, `S=c1nc[nH]c2c1[nH]c1ccccc12` yielded a z-score of 0.0879. `Cc1ccc(OCC(=O)N2N=C(c3cccnc3)CC2(O)C(F)(F)F)cc1C` (stereo not drawn) registered a z-score of -0.105.

For `CC1CCc2nn(CC(=O)N3CCN(C(=O)c4ccco4)CC3)cc2C1` (stereo not drawn), the z-score is 3.92 (active).

As for `Cc1ccsc1/C=N/n1c(-c2ccco2)n[nH]c1=S`, the z-score is 0.377.

Regarding `O=C(NC(=S)N1CCOCC1)c1ccc([N+](=O)[O-])cc1`, the z-score was 0.875. `O=C(Nc1cccc(NC(=O)c2cccs2)c1)c1ccco1` registered a z-score of -0.313. Turning to `CN1CCN(S(=O)(=O)c2ccc(NC(=S)NC(=O)c3ccccc3)cc2)CC1`, the z-score came to 0.103. In the case of `O=C(Cn1c(=O)oc2ccccc21)NCc1ccco1`, the z-score was 0.455. As for `Cn1c(NC(=O)c2ccco2)cc(=O)n(C)c1=O`, the figure is -0.188; as for `Cc1ccc(CNCCC2=CCCCC2)cc1`, 2.07. `O=c1c2c(-c3cccs3)csc2ncn1-c1ccccc1` showed a z-score of -0.0624. As to `COc1cc(CNC2CCCC2)cc(Cl)c1OCc1ccccc1Cl`, the z-score is 0.0424.

`COc1ccccc1C(=O)NCc1ccccc1`: the z-score was -0.524. In the case of `O=C(CN1C(=O)c2cccc3cccc1c23)Nc1ccc(S(=O)(=O)N2CCOCC2)cc1` it was -0.376; in that of `Cc1ccc(C(=O)N/N=C/C2=Cc3ccccc3OC2C)cc1` (stereo not drawn), 3.08 (active); in that of `COc1ccc(CCNC(=O)COc2ccc(S(=O)(=O)NCC(C)C)cc2Cl)cc1OC`, -0.464.

The compound `CCOc1ccccc1CN(Cc1ccco1)S(=O)(=O)c1ccc(-n2cnnn2)c(OC)c1` registered a z-score of 0.115.

For `Cc1nnc(NC(=O)CSc2nc(C(C)C)nc3sc(C)c(C)c23)s1`, the z-score was -0.837. In the case of `O=C(CCN1C(=O)C2CC=C(Cl)CC2C1=O)NCc1ccco1` (stereo not drawn) it was -0.187; in that of `O=C(NNc1ccccc1Br)C(=O)n1ccc2ccccc21`, 2.23; in that of `O=C(NCc1ccccn1)c1cc(-c2ccccc2)nc2ccccc12`, -0.314.

In turn, `COc1ccc(NC(=O)Nc2ccc(C)cc2OC(F)F)cc1OC` yielded a z-score of -0.0436. `Cc1cccc(NC(=S)NNC(=O)Cc2ccccc2)c1` came in with a z-score of 0.0541. In the case of `CC(C)n1c(O)c(N=Nc2ccccn2)c2ccccc21`, the z-score worked out at 2.21. As for `COc1ccc(/C=C2\C(=O)N(c3c(Cl)cc(Cl)cc3Cl)N=C2NC(=O)c2cccc([N+](=O)[O-])c2)cc1`, the figure is -0.0535. The compound `CCCC1Cc2c(sc(NC(=S)NC(=O)c3ccccc3)c2C#N)CO1` (stereo not drawn) yielded a z-score of 0.489.

In the case of `Cc1ccc(S(=O)(=O)n2cnc3cc([N+](=O)[O-])ccc32)cc1C`, the z-score amounted to 2.81. For the compound `CCOc1cc(-c2conc2N)cc(OCC)c1OCC`, the z-score was found to be 0.888. As for `CCn1c(SCC(=O)NC2CCCCC2C)nnc1-c1ccc(OC)cc1` (stereo not drawn), the figure is 0.074. As for `Cn1c(=O)n(C)c2cc(S(=O)(=O)N3CCOCC3)ccc21`, the figure is -0.185; as for `O=[N+]([O-])c1ccc(N2CCN(S(=O)(=O)c3ccccc3[N+](=O)[O-])CC2)cc1N1CCc2ccccc2C1`, -0.00158; as for `O=C(NCc1ccc(Cl)cc1)C1C2C=CC3(CN(Cc4cccnc4)C(=O)C13)O2` (stereo not drawn), 0.82. In the case of `Cc1cccc2c(=O)cc(C)n(CC(=O)N3CCCCC3)c12` it was 3.39 (active); in that of `O=C(C1CCN(S(=O)(=O)c2cccnc2)CC1)N1CCN(C2CCCC2)CC1`, -0.318. For `C=CCn1c(CCNC(=O)c2ccccc2F)nnc1SCC(=O)Nc1nc(C)cs1`, the z-score is 0.0314. In the case of `COc1ccc(C2/C(=C(/O)c3ccccc3)C(=O)C(=O)N2CO)cc1` (stereo not drawn) it was 0.305; in that of `CN(C)c1ccc(C(=O)Nc2nc3c(s2)CCCC3)cc1`, 0.874.

For `Cc1ccc(N(CC(=O)Nc2ccccc2C(=O)N2CCOCC2)S(C)(=O)=O)cc1`, the z-score is 0.00258. As for `CCCCN(CC)CCCNC(=O)c1cc2c(=O)n(C)c3ccccc3c2n1C`, the figure is 2.54; as for `O=c1[nH]c(SCCOc2ccccc2)nc2ccccc12`, -0.359; as for `COn1c(=O)c(-c2cccs2)[n+]([O-])c2ccccc21`, 1.16. The compound `Cc1cc(C)n2nc(SCc3cc(=O)n4ccccc4n3)nc2n1` yielded a z-score of -0.0377. `Cc1ccc2c(Cl)cc(Cl)c(OCC(=O)NC(=O)NCc3ccco3)c2n1` yielded a z-score of -0.127.

`O=C(Nc1cccc(Cl)c1)Nc1nccs1`: the z-score is 10.2 (active). In the case of `N#Cc1nc(-c2ccccc2F)oc1N1CCCC1` it was -0.139; in that of `O=c1cc(O)nc(SCc2ccccc2)n1-c1ccc(F)cc1`, -0.305; in that of `COc1cc(SC#N)ccc1N=Cc1c(C)[nH]n(-c2ccc(C)cc2C)c1=O`, -0.204. The compound `O=C(OCC(=O)N1CCCCC1)c1cc(NS(=O)(=O)c2ccc(Cl)c([N+](=O)[O-])c2)ccc1O` had a z-score of -0.652. For the compound `C1CCCC(N2CCNCC2)CC1`, the z-score came to 0.33. As for `CCC(C)c1c(O)nc(SCC(=O)N2CCOCC2)[nH]c1=O` (stereo not drawn), the figure is 2.93; as for `CCOC(=O)Nc1sc2c(c1C#N)CCCC2`, 0.504; as for `CCc1ccc(C(C)NC(=O)c2cc(C)oc2C)cc1` (stereo not drawn), -0.386.

In turn, `CCOc1ccc(NS(=O)(=O)c2ccc3c(c2)CCN3C(=O)C2CCC2)cc1` returned a z-score of -0.102. `CCOc1ccc2c(c1)c(N=Nc1cccc(C(=O)O)c1)c(O)n2C` displayed a z-score of -0.0674. The compound `COC(=O)C1=C(C)NC2=C(C(=O)CC(C)(C)C2)C1c1ccsc1` (stereo not drawn) showed a z-score of 0.803. As for `CCOC(=O)c1cc(CC)sc1NC(=O)c1cc(OC)c(OC)c(OC)c1`, the figure is 0.399; as for `Cc1cc(C)nc(/N=C(\N)Nc2ccc(F)c([N+](=O)[O-])c2)n1`, -0.14.

As to `Cc1cc(C(=O)N/N=C/c2cccnc2)c(C)o1`, the z-score came to 0.000639.

As for `CC1=NN(C(=S)Nc2ccccc2)C(c2ccccc2)C1` (stereo not drawn), the z-score is 0.129. As for `O=C1CCSc2ccc(Cl)cc2N1Cc1ccc(Cl)cc1`, the figure is -0.366; as for `CCNC(=S)N/N=C/c1cc(C)ccc1C`, 2.43; as for `Cc1ccc(Oc2ncnc3sccc23)cc1`, 0.102.

On to `C=CCc1ccccc1OCC(O)CN(CC)CC` (stereo not drawn), for which the z-score amounted to 0.0462. As for `Cn1c(=O)[nH]c2sc3c(c2c1=O)CC(C)(C)OC3`, the figure is -0.263; as for `CCOc1nc(N(C)C)nc(-n2nnc(C(C)=O)c2C)n1`, -0.22; as for `CC(C)Oc1cccc(C(=O)NC(=S)N2CCN(c3ccc(C(F)(F)F)cc3[N+](=O)[O-])CC2)c1`, 6.72 (active). Regarding `N#CC1(P(=O)(c2ccccc2)c2ccccc2)CC1`, the z-score is -0.0596. The compound `N#Cc1ccccc1NC(=O)CNc1ccc(Cl)c(C(F)(F)F)c1` yielded a z-score of 2.38.

Take `CC1Oc2ccccc2C=C1/C=N/NC(=O)c1ccccc1` (stereo not drawn): the z-score is 1.9. `Cn1c(=O)c2c(nc(NCCO)n2C)n(C)c1=O` showed a z-score of 0.204. In turn, `CCOC(=O)c1cnc2c(C)c(C)ccc2c1Nc1ccc(S(=O)(=O)Nc2ncccn2)cc1` gave a z-score of -0.177.
